Measurements as given in article PMC12864922, “TDP-43 directly inhibits mRNA accumulation in neurites through modulation of mRNA stability”.
Whole data set: some 9,900 sequences, median “r (bound/input frequency ratio)” near 0.7, cut for the highest 2% near 6.5. Shown is part of a subset that was picked to be rich in the highest values.

B1: ENSMUSG00000090935.612|Synj2bp (ssRNA)
RNA: GGGAGUUCUACAGUCCGACGAUCGCUUCGAUAUCCGCAUGCUAUUUUCUGUGUGGGUGAUUUCAUUUAAUUAAUUGGACAGUCUAGCCACAGGCAACAAAUAGAAAUAGUAUUUGUAAUUAUAGUCUAUGCCAGGGACUGUCUUAAACUGAUUAGUAACACUAUGACUUACCCUGAGAUCUAAGUAUUGCUAUAAAGAGACUGAAGAGGAGAGAAUAAAGUAUUUUCCUAGGACUACAUAGUUGGUAAAAGAGAAUCAUGAUUUAAACUCUGGACUAUGGAUGGCAGUAUCAGUAAUAUUCCCCUCUUGCGGUCGCACUAGUGUGGAAUUCUCGGGUGUCAAGG
B2: ENSMUSG00000061578.450|Ksr2 (ssRNA)
RNA: GGGAGUUCUACAGUCCGACGAUCGCUUCGAUAUCCGCAUGCUACUUCUAACCUUGUACUGGGACAUCAUCUAUGUCCCCAUCCCCAGAGCUGAAUUAGAGACACCAAGUAGCCUCUUGGGUUGUUUUGUGGGGUGUUCCCCUUGCUGGUCAAAGGAGUGGAAAGCCACCUUGCUGUAAAUGCUCUUGUUUUCUGUAGCAAUCUUGAACUCUUUUUUUUUUUUGUUCGUUUGUUUGUUUGUUUGUUUGUUUGUUUUUUCAAGACAGGGUUUUUCUGUAUAGCCCUGGCUGUCCUGGAACUCAUUCUCUUGCGGUCGCACUAGUGUGGAAUUCUCGGGUGUCAAGG
B3: ENSMUSG00000043670.112|Diras1 (ssRNA)
RNA: GGGAGUUCUACAGUCCGACGAUCGCUUCGAUAUCCGCAUGCUACCGUGACCUCUGACCUGUGGCCUUCCCUGGGUCCAGAACACCCCUGUCCUCUCCUGUCUGCACACCAGGGUGGAUGGGCCCGAGGGCUGGGCCUCAGGCACCAGGCAAUAAACACAGGGCCUGCAGCAAUGCCCUGGCCACCCCGAGUACCACCUCUGGAAUAGCAGACGCCCACAGCACAAGCCCAGGACUGUCCCUUCAGGGGAGGCACACUGGAACCCUGAACUUGGAGUGUGGAGUGGCUGCCUGGACACUGCCCACUCUUGCGGUCGCACUAGUGUGGAAUUCUCGGGUGUCAAGG
B4: ENSMUSG00000090935.544|Synj2bp (ssRNA)
RNA: GGGAGUUCUACAGUCCGACGAUCGCUUCGAUAUCCGCAUGCUAUUGUUGAUCUAAAUAAAAAAUAUCAUUGGUAGAAGUUUUACUUUGGUUGAUAAGGAUUCUGAUAACAUUUGGGUCUCCUUAGGAAAGAAACACUUAACUAAAACAUUUAAGUUUUAGGCAAAUACUGUAAUAUUUCACUCUUAGUUAUAUGAAAACUAAAUGAGAUGUUGAGAAUCUAUAUAGAUUAUUCAAAUUUUAUGUUUCUUAUAGACUGACUCAAAUAUUCCUACCACCUUAAAAUUAUAUAUGAUGCACCUACCCUCUUGCGGUCGCACUAGUGUGGAAUUCUCGGGUGUCAAGG
B5: ENSMUSG00000029028.198|Lrrc47 (ssRNA)
RNA: GGGAGUUCUACAGUCCGACGAUCGCUUCGAUAUCCGCAUGCUAUGUGUACGCAUCUGUACCAGCACACAGCUGCCAUCCCUCGAGCCACAGUGCCUGGUCCUAAGGACCCAGCAGCUGCACAGAGGACUUGGUGGCCCCGUGCCUUGCCAUCUGGCUGAGAAGAGAACCAGACCCUCAGCCUUCCCCCUCGACACCUUCUCGUUGGUGACCUCUGACCUUAAAGGACCAUUUCUACCUUCUGUAAAAGAACACCUGUUUGGGGUUGCGUGCGGCUUUCAUCCUAAGGCCGUGCGAGAGCCGUUCUCUUGCGGUCGCACUAGUGUGGAAUUCUCGGGUGUCAAGG
B6: ENSMUSG00000029636.117|Wasf3 (ssRNA)
RNA: GGGAGUUCUACAGUCCGACGAUCGCUUCGAUAUCCGCAUGCUAGGAGCCCUGUGGGUACUCAUGUGGAAAGUGCCCACUGACUUUGGCAGAUGGAGUUCACUUUCAUGGCUAGCCCUGAUAGCGUUGGGCACCAGUUAGCCAGGCCAUGUUCAAGCUGCCUAGAGUCUGCAGAGCUUGCAUGGCAGAGCGGCCGCAUCUGGUUCCCUCCUACUCCACCCAGUGGAAAAGAGACCUCCACGUUUUAUUUUCUGGGAUCCCUGCUCCUCUGUUCACCAGGGAGUGAGCACAGGUCAGCACCUCACCUCUUGCGGUCGCACUAGUGUGGAAUUCUCGGGUGUCAAGG
B7: ENSMUSG00000042529.497|Kcnj12 (ssRNA)
RNA: GGGAGUUCUACAGUCCGACGAUCGCUUCGAUAUCCGCAUGCUAGGGCCCCUGCAGCUGGACCAUGUACAGGGCUCCCUGGGGCUUGUCCUCAGGGGCAGAGAAGGACAUGGUGGCAGCAGCACUGAGAACAGGAGCAUGGCCUCUCUCAGACCCCAGGGCAGUCAUUCAGUCUUUUCCAUGGACACUCCCCACCGCUCCACAUACUGCCUCCGCCUCAUUCUUGGGCUCUUCCUGCCUUGCUGUCUUUCCUUCCACACAGAAGCACCAAGCAUCAUCCAUUCCCAUAGGCAAGCCCAGGGCACCUCUUGCGGUCGCACUAGUGUGGAAUUCUCGGGUGUCAAGG
B8: ENSMUSG00000058297.521|Spock2 (ssRNA)
RNA: GGGAGUUCUACAGUCCGACGAUCGCUUCGAUAUCCGCAUGCUAGACCACGUGUGAUGGGUGGGCACAGGUCUGCCUUGCUCCAGCCCCCUCCCUUGGUUUCUGUUGGUACCCAUUUGGCUUUUAUCUGCUUUCUGCUUCACCACUAAGUGCGUAGGUGGGGUCUUUUGAUAUCGGCUCCCCAAAGCCCAAGCCCACAGCCCUAGGAGAGAACCAGGGGCCCAUCUUUGACACCUGGGCCAUCACGAGCCCUCCCGCCUGCAGUUGUCCUAGGGAAAGACCUGGGGGUGCAAAAGGAGAUUCAACUCUUGCGGUCGCACUAGUGUGGAAUUCUCGGGUGUCAAGG

Target: TDP-43 (Homo sapiens, UniProt Q13148 1-414)
Sequence (Q13148 whole entry): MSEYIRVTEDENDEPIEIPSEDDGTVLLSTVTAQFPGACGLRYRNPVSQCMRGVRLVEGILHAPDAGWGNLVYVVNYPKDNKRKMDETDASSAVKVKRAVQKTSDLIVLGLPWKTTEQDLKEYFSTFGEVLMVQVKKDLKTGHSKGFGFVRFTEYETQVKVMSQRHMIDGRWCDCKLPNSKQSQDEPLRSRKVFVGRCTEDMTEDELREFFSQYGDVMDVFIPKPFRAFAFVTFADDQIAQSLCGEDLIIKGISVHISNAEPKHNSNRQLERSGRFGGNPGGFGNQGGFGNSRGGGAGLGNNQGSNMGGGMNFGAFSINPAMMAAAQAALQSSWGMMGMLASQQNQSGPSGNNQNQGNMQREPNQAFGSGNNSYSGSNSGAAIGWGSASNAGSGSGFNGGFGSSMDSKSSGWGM
Test: RNA Bind-n-Seq with designed 260-mer pool; 25 mM Tris-HCl, 150 mM KCl, 3 mM MgCl2, BSA (printed 500 mg/mL), 20 units/mL SUPERase IN; pH not stated; 500 nM RNA pool, 1 h, 4 C; TDP-43 5, 50, 500 nM; high values mean tight binding
Details: protein: recombinant; tags: SBP (GST cleaved off with PreScission; pGEX-GST-SBP)
Outline: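 The incubation lasted 1 h at 4 °C and used 500 nM of an in vitro-transcribed 260-nt 3′ UTR oligo pool with recombinant SBP-tagged TDP-43 at 5, 50 or 500 nM immobilized on streptavidin beads. It took place in 25 mM Tris-HCl, 150 mM KCl, 3 mM MgCl2, BSA and SUPERase IN. Bound RNA was washed, eluted with biotin, converted to cDNA, PCR-amplified and sequenced to give R, each oligo's normalized abundance in the bound sample divided by that in input. Two independent protein batches provided the duplicates.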

Row | Binder | binding signal
1 | B1 | 0.0897 R (bound/input frequency ratio)
2 | B2 | 2.73 R (bound/input frequency ratio)
3 | B3 | 0.898 R (bound/input frequency ratio)
4 | B4 | 0.0172 R (bound/input frequency ratio)
5 | B5 | 0.346 R (bound/input frequency ratio)
6 | B6 | 0.346 R (bound/input frequency ratio)
7 | B7 | 0.929 R (bound/input frequency ratio)
8 | B8 | 0.432 R (bound/input frequency ratio)
